# An excerpt weighted towards active compounds, which were near 32% of everything screened.
# CYP2C19 activ = cytochrome P450 2C19 (human) activation. 96,000 tested, under 10 active. activation factor at 5 µM. recombinant CYP2C19, luciferin-H EGE luminescence; stronger effect = higher value; 0 = fully inhibited enzyme, 1 = untreated enzyme. P33261;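 active means activation factor of at least 2 at 5 µM in the primary screen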
# CYP2C9 inhib = human CYP2C9 inhibition; P11712; CYP2C9 Supersomes, luciferin-H conversion, luminescence; inhibition, % at 5 µM; 96,000 tested, 20% active; AID 777;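 active means blocking of liver enzyme CYP2C9 beyond about 50% at 5 µM, limit read from the data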
# Target sequence (P11712 whole entry, looked up): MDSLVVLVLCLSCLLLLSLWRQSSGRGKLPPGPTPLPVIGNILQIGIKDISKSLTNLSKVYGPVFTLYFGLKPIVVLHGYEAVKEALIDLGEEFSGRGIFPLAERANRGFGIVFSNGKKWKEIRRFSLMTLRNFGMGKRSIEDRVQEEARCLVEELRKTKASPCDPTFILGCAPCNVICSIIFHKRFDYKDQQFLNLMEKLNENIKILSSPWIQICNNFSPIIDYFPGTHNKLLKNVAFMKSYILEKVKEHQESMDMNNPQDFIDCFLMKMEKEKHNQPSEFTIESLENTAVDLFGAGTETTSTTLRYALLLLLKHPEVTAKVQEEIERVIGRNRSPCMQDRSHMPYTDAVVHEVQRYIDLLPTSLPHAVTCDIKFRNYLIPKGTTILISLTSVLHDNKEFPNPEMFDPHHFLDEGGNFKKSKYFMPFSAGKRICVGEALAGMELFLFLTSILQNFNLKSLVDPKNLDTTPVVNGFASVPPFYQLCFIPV
# CYP2C19 inhib = human CYP2C19 inhibition; inhibition, % at 5 µM; P33261; 96,000 tested, 21% active; CYP2C19 Supersomes, luciferin-H EGE luminescence, 30 min;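 active means CYP2C19 inhibition above a set limit at 5 µM in the primary screen, cut at about 50% in these data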
# PostGolgi yeast = growth inhibition of a yeast mutant, post-Golgi transport screen; post-Golgi transport phenotypic cell assay; 98,000 tested, 0.9% active; inhibition, % at 10 µM;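 further: yeast cells grown in 1536-well plates; yeast grown about 18 h at 30C before absorbance read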
# PostGolgi ctrl = yeast control strain growth, post-Golgi counter-screen; efflux-deficient yeast background strain, growth absorbance A615, 16 h; inhibition, % at 10 µM; 98,000 tested, 5% active; AID 738
# CYP2C9 activ = activators of human CYP2C9; activation factor at 5 µM; P11712; recombinant CYP2C9, luciferin-H conversion, luminescence; stronger effect = higher value; factor 1 = untreated enzyme, 0 = blocked; 96,000 tested, 1.4% active;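 active means activation factor of 2 or more for CYP2C9 at a 5 µM dose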
# Hits are given with their value; – = inactive; · = no result given. Unless noted, no stated cut-off is given here; in the data, active means inhibition above about 30%; inactive means the rest.
SMILES,CYP2C19 activ,CYP2C9 inhib,CYP2C19 inhib,PostGolgi yeast,PostGolgi ctrl,CYP2C9 activ
C=CCNC(=O)C1CCN(S(=O)(=O)c2ccccc2)CC1,–,–,–,–,–,–
CC(C)(C)SCCNC(=O)c1ccc(NS(C)(=O)=O)cc1,–,–,–,–,–,–
Cc1ccc(C)c(NC(=O)c2ccc3ccccc3n2)c1,–,–,–,–,–,–
C=CCn1c(SCc2nc3ccccc3c(=O)[nH]2)nnc1-c1cc2cc(Cl)ccc2o1,–,68.3,–,–,–,–
COc1cccc(-n2c(COc3ccc(C)cc3)nnc2SCC(N)=O)c1,–,–,67,–,–,–
CCN(CC)CCn1c2ccccc2c2cnc(N)c(C#N)c21,–,–,–,–,52,–
CCOC(=O)CSc1nc2ccccc2n1C(=O)OCC,–,–,–,–,–,–
COc1cc(S(=O)(=O)N2CCCCC2)ccc1NC(C)=O,–,–,–,–,–,–
CC(C)OC(=O)CCc1nc2ccccc2[nH]c1=O,–,–,76,–,–,–
CCCc1cc(C(N)=O)c(NC(=O)c2cc(C)on2)s1,–,64,–,–,49,–
CCOC(=O)C1=C(c2ccccc2)N(C)C(=O)NC1c1ccc(O)c(OC)c1 (centres undefined),–,–,69,–,31,–
COc1ccc(NC(=O)c2cc3ccccc3o2)cc1,–,–,–,–,–,–
C/C(Cn1nnc([N+](=O)[O-])n1)=N\NC(=O)c1ccc(Cl)c(Cl)c1,–,–,–,–,–,–
CCOc1cc(C(=O)Nc2ccc(S(=O)(=O)N3CCOCC3)cc2)cc(OCC)c1OCC,–,–,–,–,–,–
CCn1c2ccccc2c2nnc(SCC(N)=O)nc21,–,–,–,–,–,–
Cc1ccc(-c2nn(-c3ccccc3)cc2C=C2C(=O)CC(C)(C)CC2=O)cc1,·,·,·,–,–,·
COc1cccc(C(=O)NCc2ccc(N3CCN(C(=O)OC(C)(C)C)CC3)cc2)c1,–,–,–,–,–,–
Cc1cc(NC(=O)c2cccc(S(=O)(=O)N3CCCCCC3)c2)no1,–,–,–,–,–,–
CCOC(=O)N1CCN(/C=C(\C#N)c2nc3ccccc3s2)CC1,–,71,80,–,–,–
COc1ccc(S(=O)(=O)N2CCCC2C(=O)NCc2cccs2)cc1 (centres undefined),–,–,67.6,–,–,3.1
CCOC(=O)c1cc(-c2ccc(N)cc2)sc1N,–,58.7,54.4,–,–,–
O=C(COc1ccc(Br)cc1)c1ccc2c(c1)CCCC2,–,–,52,–,–,–
Cc1sc2nc(CSc3nc4ccccc4c(=O)n3CCCN3CCOCC3)[nH]c(=O)c2c1C,–,70,71,–,–,–
Cc1ccc(N2CCN(C(=O)c3ccccc3Br)CC2)c(C)c1,–,62.3,98.2,–,37.2,–
CC(=O)c1ccc(NC(=O)CSc2nc3nc(C)cc(C)n3n2)cc1,–,–,–,–,–,–
SMILES,CYP2C19 activ,CYP2C9 inhib,CYP2C19 inhib,PostGolgi yeast,PostGolgi ctrl,CYP2C9 activ
c1ccc(NC2=Nc3ccccc3CC2)cc1,–,–,68,–,–,–
COc1ccc(-c2ccc(-c3noc(-c4ccccc4F)n3)c(OC)n2)cc1,–,–,–,–,–,–
C/C(CC(=O)Nc1ccc(OCc2ccccc2)cc1)=N\NC(=O)C(=O)Nc1ccc(C)c(Cl)c1,–,–,–,–,–,–
COc1ccccc1-n1cnc2cc(NC(=O)c3ccco3)ccc21,–,–,65,–,–,–
Cc1nc(NS(=O)(=O)c2cccs2)c2c3c(sc2n1)CCC3,–,–,–,–,–,–
COc1ccc(-n2c(Cn3c(=O)sc4ccccc43)nnc2SCC(=O)N2CCOCC2)cc1,–,–,–,–,–,–
Cc1ccc(-c2noc(CSc3nnc(Cc4ccccc4)n3-c3cccc(C)c3)n2)cc1,–,–,82,–,–,–
COC(=O)C1CCN(S(=O)(=O)Cc2ccccc2)CC1,–,–,63,–,–,–
CC1CCc2c(sc(NC(=O)Cn3nc(C(F)(F)F)c4c3CCCCC4)c2C#N)C1 (centres undefined),–,–,–,–,–,–
CCOC(=O)c1cc(C)n(-c2ccc(OC)c(OC)c2)c1C,–,63.4,87.5,–,–,–
Cc1cc(Nc2ccccc2)n(-c2cccc(Cl)c2)n1,–,77.7,79.6,–,–,–
O=c1[nH][nH]cc1C=Nc1ccccc1O,–,–,–,–,–,–
CCCc1cc(C(=O)Nc2ccccc2C(=O)OC)no1,–,–,–,–,–,2.2
Cc1[nH]c2ccccc2c1C(=O)Cn1c(=O)oc2ccccc21,–,58,62,–,–,–
O=C(NCCCN1CCCC1=O)c1ccc(CNS(=O)(=O)c2ccc(F)cc2)cc1,–,–,–,–,–,–
CCc1ccc(-c2nc(CSCC(=O)N3CCN(c4ccccn4)CC3)c(C)o2)cc1,–,64,–,–,–,–
O=[N+]([O-])c1ccc2c(c1)C(N1CCOCC1)/C(=C/COc1ccc3ccccc3c1Br)O2 (centres undefined),–,–,52.1,–,–,–
Cc1csc2ncc(C(=O)N3CCCc4ccccc43)c(=O)n12,–,–,–,–,–,–
COCP(=O)(c1ccccc1)c1ccccc1,–,–,–,–,–,–
Cc1ccc(S(=O)(=O)CCC(=O)Nc2nccs2)cc1,–,–,–,–,–,–
Cc1ccc(NCc2nnc(SC(C)C(=O)N/N=C/c3ccc(C)o3)n2-c2ccccc2)cc1 (centres undefined),–,–,–,–,–,–
N#CCSc1nnc(-c2ccccc2O)n1CCc1ccccc1,–,–,–,–,–,–
NC(=O)c1ccc(NC(=O)CCCc2nc(-c3ccccc3Cl)no2)cc1,–,–,–,–,–,–
COc1ccc(OCCN(C)Cc2ccccc2)cc1,–,–,68.4,–,–,–
COc1ccc(C(C(C(=O)c2cccs2)N2CCOCC2)N2CCOCC2)cc1OC (centres undefined),–,–,–,–,–,–
O=C(Nc1ccc2c(c1)OC1(CCCC1)O2)C1CC1,–,64,88,–,–,–
O=C(Nc1ccc2c(c1)OCO2)c1c(Cl)nc2sccn12,–,–,–,–,–,–
CCc1ccc(NC(=O)Nc2cccs2)cc1,–,–,–,–,–,–
COc1ccc(N2C(=O)C3CCCN3C2c2ccccc2Cl)cc1 (centres undefined),–,–,–,–,–,–
COc1ccc(-n2c(Cc3cccn3C)nnc2SCC(=O)Nc2ccccc2C)cc1,–,–,–,–,–,–

# Bioassay records from PubChem.
